Test systems include BRSK1; BRSK2; BTK; BUB1; CAMK1B; CAMK1D; CAMK1G; CAMK1; CAMK2A; CAMK2B; CAMK2D; CAMK2G; CAMK4; CAMKK1; CAMKK2; CASK; CDC2L2.
Conditions in all cases: concentration: 1 μM, replicates: in singlicate; n = 1
The test system of a further test is T1, CDC2L1.
T1 construct: gene CDK11B

For a further test, the system named is T2, CDC2L5.
T2 construct: gene CDK13

Another test deals with T3, CDK11.
T3 construct: gene CDK19
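Note: KINOMEscan kinase panel screen.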

On to `CNc1nccc(-c2c(-c3ccc(F)cc3)ncn2C2CCN(C)CC2)n1` [SB-222903], for which the “%Inh” value stood at 0% in the test with BRSK1; 0% in the test with BRSK2; 0% in the test with BTK; 75% in the test on BUB1; 0% in the test on CAMK1B; 0% with CAMK1D. For the same compound, the “%Inh” value in the test on CAMK1G, with CAMK1, with CAMK2A, with CAMK2B, in the test with CAMK2D and with CAMK2G was 0% each time. The “%Inh” value came out at 7% in the test with CAMK4; 0% in the test on CAMKK1; 0% with CAMKK2; 11% with CASK; 4% with CDC2L1; 13% in the test on CDC2L2. Further, the “%Inh” value in the test with CDC2L5 and in the test on CDK11 was 0% throughout.

Take `COc1cc2c(Nc3cccc(NC(=O)c4ccccc4)c3)ncnc2cc1OCCCN1CCOCC1` [GSK223810]: the “%Inh” value in the test with BRSK1 was determined as 0%; in the test on BRSK2 it was 10%; in the test on BTK, 0%; with BUB1, 31%; in the test on CAMK1B, 37%; with CAMK1D, 18%. In addition, the “%Inh” value in the test with CAMK1G is reported as 0%; with CAMK1, 32%; in the test with CAMK2A, 0%; in the test with CAMK2B it was 0%; with CAMK2D it was 0%; in the test with CAMK2G, 15%. Further, the “%Inh” value with CAMK4 is listed as 0%; with CAMKK1, 1%; in the test with CAMKK2, 0%; with CASK, 6%; with CDC2L1, 0%; with CDC2L2 it was 11%. The figures for the “%Inh” value with CDC2L5 and in the test on CDK11 were 0% and 3%, respectively.

Regarding `Clc1cc(Nc2ncnc3cc[nH]c23)ccc1OCc1ccccn1`, the “%Inh” value in the test on BRSK1 is 0%; in the test on BRSK2 it was 1%; in the test with BTK, 0%; in the test on BUB1, 0%; in the test on CAMK1B, 4%; in the test on CAMK1D it was 33%. In addition, the “%Inh” value with CAMK1G is given as 27%; in the test with CAMK1 it was 35%; in the test with CAMK2A it was 0%; in the test with CAMK2B, 0%; with CAMK2D it was 19%; in the test with CAMK2G, 0%. The “%Inh” value with CAMK4 came to 0%; in the test with CAMKK1, 0%; with CAMKK2, 0%; with CASK, 0%; in the test on CDC2L1 it was 12%; in the test on CDC2L2, 15%. Moreover, the “%Inh” value is reported as 0% in the test on CDC2L5 and 29% in the test on CDK11.

Consider `COc1ccc(Nc2nccc(N3CCC(NC(=O)Nc4ccc5c(c4)OCO5)C3)n2)cc1` (stereo not drawn) [GSK1379745], for which the “%Inh” value amounted to 0% in the test on BRSK1; 2% with BRSK2; 32% with BTK; 33% in the test on BUB1; 0% in the test on CAMK1B; 8% in the test on CAMK1D. Moreover, the “%Inh” value in the test with CAMK1G was 4%; in the test on CAMK1, 8%; in the test on CAMK2A, 0%; with CAMK2B it was 1%; in the test on CAMK2D it was 7%; with CAMK2G, 20%. The “%Inh” value with CAMK4 came to 0%; in the test with CAMKK1 it was 29%; in the test with CAMKK2, 9%; in the test with CASK, 5%; in the test with CDC2L1 it was 0%; in the test on CDC2L2, 0%. For the same compound, the results for the “%Inh” value with CDC2L5 and with CDK11 were 0% and 46%, respectively.

Turning to `FC(F)(F)c1ccc(-c2nn3ncccc3c2-c2ccnc(Nc3cccc(C(F)(F)F)c3)n2)cc1` [GW828205], the “%Inh” value stood at 0% in the test with BRSK1; 0% in the test on BRSK2; 49% with BTK; 0% in the test with BUB1; 0% with CAMK1B; 18% in the test on CAMK1D. The “%Inh” value in the test with CAMK1G turned out to be 0%; with CAMK1, 11%; with CAMK2A, 0%; with CAMK2B, 0%; in the test with CAMK2D, 0%; with CAMK2G, 0%. For the same compound, the “%Inh” value came out at 17% in the test with CAMK4; 6% in the test with CAMKK1; 0% in the test on CAMKK2; 0% in the test on CASK; 0% with CDC2L1; 3% in the test with CDC2L2. The “%Inh” value in the test on CDC2L5 and in the test with CDK11 was 0% in each case.

In the case of `Cc1ccc(O)cc1Nc1cc(C(F)(F)F)nc2ccc(-c3ccncc3)cc12` [GW630823], the “%Inh” value turned out to be 3% with BRSK1; 0% with BRSK2; 0% in the test with BTK; 0% in the test with BUB1; 0% in the test on CAMK1B; 14% in the test on CAMK1D. Besides, the “%Inh” value came to 1% in the test with CAMK1G; 8% in the test with CAMK1; 20% in the test with CAMK2A; 2% in the test with CAMK2B; 2% in the test on CAMK2D; 16% in the test on CAMK2G. Further, the “%Inh” value is 0% in the test with CAMK4; 11% in the test with CAMKK1; 16% in the test on CAMKK2; 1% with CASK; 17% in the test on CDC2L1; 0% with CDC2L2. The “%Inh” value in the test with CDC2L5 and in the test on CDK11 was 0% each time.

With `Cc1cccc(-c2nc(Nc3ccc4[nH]nnc4c3)c3ccccc3n2)n1` [GW867587], the “%Inh” value is given as 0% in the test on BRSK1; 0% in the test with BRSK2; 0% in the test on BTK; 13% with BUB1; 0% in the test with CAMK1B; 0% in the test on CAMK1D. Further, the “%Inh” value in the test with CAMK1G is 0%; in the test on CAMK1, 0%; in the test on CAMK2A, 0%; with CAMK2B, 8%; in the test on CAMK2D, 0%; in the test on CAMK2G it was 0%. Also, the “%Inh” value came out at 0% with CAMK4; 0% with CAMKK1; 0% with CAMKK2; 4% in the test on CASK; 0% in the test on CDC2L1; 0% with CDC2L2. The “%Inh” value in the test with CDC2L5 and with CDK11 was 0% each time.

As for `O=C(CCO)NCCn1ccc2ncnc(Nc3ccc(Oc4cccc(C(F)(F)F)c4)c(Cl)c3)c21`, the “%Inh” value is 0% with BRSK1; 0% in the test on BRSK2; 0% with BTK; 0% in the test with BUB1; 0% in the test on CAMK1B; 7% in the test with CAMK1D. The “%Inh” value with CAMK1G, with CAMK1, in the test with CAMK2A, with CAMK2B, in the test on CAMK2D and with CAMK2G was 0% each time. The “%Inh” value came out at 0% with CAMK4; 0% in the test with CAMKK1; 7% in the test on CAMKK2; 0% in the test on CASK; 0% with CDC2L1; 0% with CDC2L2. The “%Inh” value in the test on CDC2L5 and in the test on CDK11 was 0% in each case.

For `Cl.Fc1ccccc1COc1ccc(Nc2ncnc3ccc(-c4nnc(C(F)(F)F)o4)cc23)cc1Cl` [GW424170], the “%Inh” value is 0% in the test on BRSK1; 0% in the test on BRSK2; 0% in the test with BTK; 0% with BUB1; 0% in the test with CAMK1B; 8% in the test on CAMK1D. Also, the “%Inh” value came out at 0% in the test on CAMK1G; 13% in the test on CAMK1; 0% in the test on CAMK2A; 0% in the test on CAMK2B; 0% in the test with CAMK2D; 14% in the test with CAMK2G. Also, the “%Inh” value in the test with CAMK4 turned out to be 0%; in the test on CAMKK1, 1%; with CAMKK2 it was 10%; in the test with CASK it was 0%; in the test on CDC2L1, 0%; with CDC2L2, 15%. The “%Inh” value with CDC2L5 was determined as 0%; in the test with CDK11 it was 2%.
